Experimental data reported in PubChem BioAssay AID1159580 (chemical genetic matrix, 2015).
Where “and” joins values, the source holds several entries; their conditions need not be identical. Equal values may be shown once. The campaign covered roughly 5,500 compounds. About 2,000 (36%) were called active. About 18% were inconclusive and are not listed. No stated cut-off is given here; in the data, active means normalized growth mostly below about 0.91 (no sharp cut-off); inconclusive means no clear call, values can overlap the other calls; inactive means mostly above about 0.92. This is one part of the list.

Test: chemical genetic growth profiling, strain panel (AID 1159580);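 further: tested at 20 µM; growth read once vehicle control cultures reached saturation at 30 °C; 1 = growth at the plate median or of vehicle wells; lower values mean less growth of the strain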
Settings: S. cerevisiae deletion strains, growth OD

Measured: normalized growth

COc1cc(OC)c(-c2c(OC)cc(OC)cc2OC)c(OC)c1
inactive: locus YBR021W, strain FUR4, hits give low values 1.05 | locus YBR229C, strain ROT2, hits give low values 1.01 | locus YCL029C, strain bik1, hits give low values 0.997 | locus YDL035C, strain GPR1, hits give low values 1.02 | locus YDL074C, strain BRE1, hits give low values 1.06 | locus YDL101C, strain DUN1, hits give low values 1.03 | locus YDL185W, strain tfp1, hits give low values 1.03 | locus YDL192W, strain arf1, hits give low values 1.04 | locus YDR101C, strain arx1, hits give low values 1.02 | locus YDR162C, strain NBP2, hits give low values 1.04 | locus YDR318W, strain mcm21, hits give low values 1.03 | locus YDR388W, hits give low values 1.01 | locus YDR502C, strain sam2, hits give low values 1.05 | locus YEL061C, strain CIN8, hits give low values 1.01 | locus YER110C, hits give low values 1.02 | locus YER155C, strain BEM2, hits give low values 1.01 | locus YER167W, strain BCK2, hits give low values 1.01 | locus YGL078C, strain dbp3, hits give low values 1.05 | locus YGL086W, strain mad1, hits give low values 1.04 | locus YGL248W, strain PDE1, hits give low values 1.03 | locus YGR078C, strain PAC10, hits give low values 1.06 | locus YGR135W, strain pre9, hits give low values 1.07 | locus YGR252W, strain gcn5, hits give low values 1.05 | locus YHR030C, strain SLT2, hits give low values 0.998 | locus YHR079C, strain IRE1 (second series), hits give low values 1.02 | locus YHR079C, strain IRE1, hits give low values 0.998 | locus YHR094C, strain hxt1, hits give low values 1.03 | locus YHR129C, strain ARP1, hits give low values 1.01 | locus YHR200W, strain rpn10, hits give low values 1.03 | locus YIL066C, strain RNR3, hits give low values 1.02 | locus YIL073C, strain SPO22, hits give low values 1.1 | locus YIL125W, strain kgd1, hits give low values 1.01 | locus YIR030C, strain dcg1, hits give low values 1.02 | locus YJL095W, strain BCK1, hits give low values 1.09 and 0.999 | locus YJL134W, strain LCB3, hits give low values 1.01 | locus YJL168C, strain set2, hits give low values 1.02 | locus YJL187C, strain SWE1 (second series), hits give low values 1.06 | locus YJR066W, strain TOR1, hits give low values 0.953 | locus YJR075W, strain HOC1, hits give low values 1.04 | locus YKL009W, strain mrt4, hits give low values 1.06 | locus YKL068W, hits give low values 0.993 | locus YKL085W, strain MDH1 (second series), hits give low values 1.01 | locus YKL085W, strain MDH1, hits give low values 1.01 | locus YKL190W, strain CNB1, hits give low values 1.02 | locus YKR001C, strain vps1, hits give low values 1.05 | locus YLR039C, strain RIC1, hits give low values 1.07 | locus YLR058C, strain SHM2, hits give low values 1.04 | locus YLR102C, strain apc9, hits give low values 1.01 | locus YLR113W, strain HOG1, hits give low values 1 | locus YLR262C, strain YPT6, hits give low values 1.09 | locus YLR268W, strain sec22, hits give low values 1.02 | locus YLR371W, strain rom2, hits give low values 1.02 | locus YLR418C, strain cdc73, hits give low values 1.13 | locus YML016C, strain PPZ1, hits give low values 1.02 | locus YML032C, strain rad52, hits give low values 1.04 | locus YML124C, strain tub3, hits give low values 1.02 | locus YMR078C, strain ctf18, hits give low values 1.02 | locus YMR223W, strain ubp8, hits give low values 1.04 | locus YMR307W, strain GAS1, hits give low values 1.07 | locus YNL067W, strain RPL9B, hits give low values 1.05 | locus YNL183C, strain NPR1, hits give low values 0.948 | locus YNL233W, strain BNI4, hits give low values 1.07 | locus YNL250W, strain rad50, hits give low values 1.06 | locus YNL271C, strain bni1, hits give low values 1.02 | locus YNL298W, strain CLA4, hits give low values 1.03 | locus YNL307C, strain MCK1, hits give low values 1.03 | locus YNR052C, strain pop2, hits give low values 1.04 | locus YOL006C, strain TOP1, hits give low values 1.15 | locus YOL012C, strain htz1 0.971 | locus YOL147C, strain pex11, hits give low values 1.03 | locus YOR061W, strain CKA2, hits give low values 1.02 | locus YOR069W, strain VPS5, hits give low values 1.01 | locus YOR136W, strain idh2, hits give low values 1.03 | locus YOR144C, strain elg1, hits give low values 1.02 | locus YOR184W, strain ser1, hits give low values 1.04 | locus YOR231W, strain MKK1, hits give low values 0.976 | locus YOR316C, strain cot1, hits give low values 1.03 | locus YPL256C, strain CLN2, hits give low values 0.997 | locus YPR119W, strain clb2, hits give low values 1.01 | locus YPR141C, strain kar3, hits give low values 1.02 | locus YPR163C, strain tif3, hits give low values 1.03 | locus YPR167C, strain met16, hits give low values 1.03 | strain wtn01, hits give low values 1.03
